Bioassay records as filed in PubChem.
FAS TE block = inhibitors of human fatty acid synthase thioesterase domain | recombinant FAS-TE, OMFH fluorogenic substrate, fluorescence endpoint | AID 602261 | P49327 | inhibition, % at 15 µM | 0.67% of 360,000 active;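 active = compounds whose normalised, plate-corrected inhibition of enzyme fluorescence in the single-dose primary screen is 50% or more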
aDG glyco act = increases alpha dystroglycan glycosylation; 0.22% of 360,000 active; activation, % at 10 µM; Pro5-aDG cells, alpha-DG glycosylation AlphaScreen (IIH6); 0% Pro5, 100% B10-LARGE cell signal;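 active = activation of at least 8% versus controls, or a plate z-score of at least 8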;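 also: Pro5 are CHO cells carrying HIG-tagged alpha-DG that lacks glycosylation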
m-calpain inh = calpain II (pig) inhibition | 0.37% of 220,000 active | purified calpain II, fluorogenic peptide substrate, 30 min | inhibition, % at 16 µM | AID 1236;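 active = inhibition above about 50%, limit read from the data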
MIN6 prolif = inducers of beta-cell replication in MIN6 cells | MIN6 cells proliferation, ATPlite luminescence, 48 h; cells starved in 0.2% serum; 100% = growth in 10% serum | proliferation, % at 10 µM | 0.29% of 330,000 active | AID 2380;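 active = compounds whose signal lies at least 3.5 SD above the mean of all wells on their plate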
H9c2 TAG inh = triacylglycerol accumulation inhibition. H9c2 cells, Nile Red lipid (TAG) fluorescence; cells loaded with 200 µM oleic acid. inhibition, % at 12.5 µM. 0.66% of 230,000 active;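 active = pattern-corrected inhibition of lipid staining of at least 50% with the nuclear-stain viability signal not falling by more than 50%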
Cardio protect = modulators protecting cardiomyocytes from myocardial damage. H9c2 cardiomyocytes, H2O2 injury protection, ATPLite, 2 h. protection from H2O2 cell death, % at 20 µM. 0.63% of 360,000 active;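 active = compounds giving at least 50% protection of heart cells from peroxide-induced death in the single-dose screen, raw or plate-pattern-corrected value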
Large screens that a line does not name were inactive. An excerpt weighted towards active compounds, which were near 2.3% of everything screened.

CCOc1cc(/C=N/Nc2ccc(C(=O)O)cc2)ccc1OC(=O)c1ccccc1C	m-calpain inh 82
CC[C@]12c3[nH]c4cc(CCC(=O)N(C)C)ccc4c3CCN1C(=O)[C@@H](CC(=O)NCc1cccc(C(F)(F)F)c1)C[C@@H]2C(=O)N1CCN(C(=O)c2ccco2)CC1	none (no result: m-calpain inh, MIN6 prolif)
Cc1ccc(Nc2nc(=O)[nH]nc2C)cc1	none (no result: H9c2 TAG inh)
O=C(O)c1ccc(N/N=C/c2ccc(-c3cccc(Cl)c3)o2)cc1	H9c2 TAG inh 84
COc1cccc(CN(CC(=O)NCC2CCCO2)C(=O)CNS(=O)(=O)c2ccccc2)c1 (centres undefined)	none (no result: m-calpain inh, H9c2 TAG inh)
CCC(C)Nc1ncnc2c1cnn2Cc1ccc(Cl)cc1 (centres undefined)	Cardio protect 89
Cc1ccc2cccc(N=Cc3c(C)[nH]n(-c4ccccc4)c3=O)c2n1	Cardio protect 63.0 (no result: MIN6 prolif, H9c2 TAG inh)
COc1cccc(-c2cnc(NCc3cc(Cl)ccc3O)n2C)c1	m-calpain inh 55
CCOC(=O)c1c[nH]n2c(=S)ncnc12	none (no result: m-calpain inh, MIN6 prolif)
CC(=O)N1CCc2c(sc(NC(=O)c3ccc([N+](=O)[O-])o3)c2C#N)C1	none (no result: MIN6 prolif)
C/C(=N\NC(=O)c1cc(C2CC2)nc2ccccc12)c1ccc(O)cc1O	Cardio protect 51 (no result: m-calpain inh, H9c2 TAG inh)
O=c1[nH]c2cc(O)ccc2c2ccccc12	Cardio protect 57 (no result: m-calpain inh, MIN6 prolif)
Cc1ccc(N=Cc2cc(Cl)cc(Cl)c2O)nc1	Cardio protect 65 (no result: H9c2 TAG inh)
CC(Sc1nnnn1C)C(=O)Nc1ncc(Cl)cc1Cl (centres undefined)	none (no result: m-calpain inh)
O=C(c1ccc(Cl)cc1)c1oc2ccccc2c1CS(=O)(=O)c1ccccc1	m-calpain inh 60 (no result: H9c2 TAG inh)
COc1cc(OC)c2ccc(=O)oc2c1C(CC(=O)N1CCOCC1)c1ccc2c(c1)OCO2 (centres undefined)	none (no result: H9c2 TAG inh)
CCC1CCCCN1S(=O)(=O)c1ccc(NC(=O)c2ccncc2)cc1 (centres undefined)	none (no result: m-calpain inh)
CC(=NO)C1CCC2C3CCC4CC(=NO)CCC4(C)C3C(C)(O)CC12C (centres undefined)	Cardio protect 60 (no result: m-calpain inh, MIN6 prolif)
O=C(O)c1ccccc1/C=N/Nc1ccc(S(=O)(=O)N2CCOCC2)cc1[N+](=O)[O-]	none
CCN1CCN(c2sc(S(=O)(=O)CC)nc2S(=O)(=O)c2ccc(C)cc2)CC1	none (no result: m-calpain inh, MIN6 prolif)
COc1ccc2[nH]c3c(c2c1)CCN1C(=O)C(CC(=O)NCCC2=CCCCC2)C[C@H](C(=O)N2CCCCC2)[C@@]31CCc1ccccc1 (some centres undefined)	none (no result: m-calpain inh, MIN6 prolif)
c1ccc(-[n+]2nc(Nc3cccc4ccccc34)sc2-c2c3ccccc3cc3ccccc23)cc1	H9c2 TAG inh 106 (no result: m-calpain inh)
COc1cc(S(=O)(=O)N2CCN(C(=O)c3cccs3)CC2)ccc1NC(C)=O	none (no result: m-calpain inh, MIN6 prolif)
CN(CC(=O)Nc1ccc(Cl)cc1)CC(=O)N1CCc2ccccc21	none (no result: m-calpain inh, MIN6 prolif)
CC(=O)c1ccc(-c2cnc3c(NC=O)cc(-c4cccc(C(=O)N(C)C)c4)cn23)cc1	Cardio protect 75.9 (no result: m-calpain inh, MIN6 prolif)
CCN(CC(=O)Nc1cc(Cl)ccc1C)C(=O)c1ccc(=O)n(Cc2ccccc2)n1	none (no result: m-calpain inh)
COc1ccc(C(=O)NN/C=C/C(=O)c2ccc(Br)cc2)cc1	Cardio protect 58 (no result: m-calpain inh, MIN6 prolif)
Cc1ccc(NC(=O)c2noc(C(C)C)c2[N+](=O)[O-])cc1	m-calpain inh 58
COc1cc(-c2nnc(-c3ccc(S(=O)(=O)c4ccccc4)cc3)o2)cc(OC)c1OC	none (no result: MIN6 prolif)
COc1cccc(-c2cnc3c(NC(C)=O)cc(-c4cccc(NS(C)(=O)=O)c4)cn23)c1	Cardio protect 63.3 (no result: m-calpain inh, MIN6 prolif)
Clc1ccc2nc(C3CCCCC3)c(CC3CCCCC3)n2c1	none (no result: m-calpain inh, MIN6 prolif, H9c2 TAG inh)
CN1CCN(C2=C(Cl)C(=O)c3ccccc3C2=O)CC1	H9c2 TAG inh 58 (no result: m-calpain inh, MIN6 prolif)
O=C(Nc1cccc(NC(=O)c2cccs2)c1)c1ccc([N+](=O)[O-])o1	H9c2 TAG inh 61.4
O=C(Nc1ccc(SC(F)F)cc1)c1ccc(F)cc1	none
CCOC(=O)N1CCC(N2Cc3cccc(C(=O)Nc4ccc(OC)c(OC)c4)c3C2=O)CC1	Cardio protect 50.1
CCN1C(Nc2ccccc2)=NC[C@@H]1Cc1ccccc1	none (no result: m-calpain inh)
CC(=O)Nc1ccc(CNc2ncnc3ccc(-c4c(C)noc4C)cc23)cc1	H9c2 TAG inh 62 (no result: m-calpain inh)
COc1cc(-c2nnc(COC(=O)c3cc(C)nc4ccc(C)cc34)o2)cc(OC)c1OC	Cardio protect 70.8
CCOc1ccc(S(=O)(=O)N2CCN(C(=O)c3ccccc3Cc3ccccc3)CC2)cc1	none (no result: m-calpain inh)
CCN1CCc2c(OCC(=O)Nc3ccccc3)cccc2C1=O	none (no result: m-calpain inh)
